# Test results from the supplement of paper PMC10412459.
# Structures can show the parent of a compound that is named as a salt.
# Test system: K562 SF3B1 K700E vs K562 SF3B1 WT
# Experiment: surviving fraction ratio K562 SF3B1 K700E / K562 SF3B1 WT (each relative to DMSO); higher = less selective killing of SF3B1 K700E cells
# Conditions: 5 days
# How it was run: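 Each value is the mutant-to-wild-type ratio of surviving fractions, with both fractions normalised to DMSO and viability read by CellTiter-Glo. Isogenic K562 cells with an engineered mutant allele and their matched wild-type counterparts were seeded at 250 cells per well in 384-well plates. After 24 h, an in-house 80-compound library was added at 0.5, 1, 5, 10, 50, 100, 500 and 1,000 nM, followed by 5 d of continuous culture.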
Compound,surviving fraction ratio K562 SF3B1 K700E / K562 SF3B1 WT (0.5nM),surviving fraction ratio K562 SF3B1 K700E / K562 SF3B1 WT (1nM),surviving fraction ratio K562 SF3B1 K700E / K562 SF3B1 WT (5nM),surviving fraction ratio K562 SF3B1 K700E / K562 SF3B1 WT (10nM),surviving fraction ratio K562 SF3B1 K700E / K562 SF3B1 WT (50nM),surviving fraction ratio K562 SF3B1 K700E / K562 SF3B1 WT (100nM),surviving fraction ratio K562 SF3B1 K700E / K562 SF3B1 WT (500nM),surviving fraction ratio K562 SF3B1 K700E / K562 SF3B1 WT (1000nM),surviving fraction ratio K562 SF3B1 K700E / K562 SF3B1 WT (0.1nM),surviving fraction ratio K562 SF3B1 K700E / K562 SF3B1 WT (0.2nM),surviving fraction ratio K562 SF3B1 K700E / K562 SF3B1 WT (2nM),surviving fraction ratio K562 SF3B1 K700E / K562 SF3B1 WT (20nM),surviving fraction ratio K562 SF3B1 K700E / K562 SF3B1 WT (200nM)
C#Cc1cccc(Nc2ncnc3cc(OCCOC)c(OCCOC)cc23)c1 [erlotinib],0.882,0.743,0.852,0.843,0.692,0.788,0.811,0.712,–,–,–,–,–
CS(=O)(=O)CCNCc1ccc(-c2ccc3ncnc(Nc4ccc(OCc5cccc(F)c5)c(Cl)c4)c3c2)o1 [lapatinib],0.726,0.755,0.828,0.669,0.99,0.906,0.898,0.665,–,–,–,–,–
CCc1cc(Nc2nccc(-c3c(-c4ccc(OC)c(C(=O)Nc5c(F)cccc5F)c4)nc4ccccn34)n2)c(OC)cc1N1CCC(N2CCN(S(C)(=O)=O)CC2)CC1,0.969,0.921,0.92,0.907,0.817,0.805,0.824,0.842,–,–,–,–,–
CO[C@H]1C[C@@H]2CC[C@@H](C)[C@@](O)(O2)C(=O)C(=O)N2CCCC[C@H]2C(=O)O[C@H]([C@H](C)C[C@@H]2CC[C@@H](OCCO)[C@H](OC)C2)CC(=O)[C@H](C)/C=C(\C)[C@@H](O)[C@@H](OC)C(=O)[C@H](C)C[C@H](C)/C=C/C=C/C=C/1C [everolimus],0.697,0.655,0.712,0.806,0.702,0.697,0.824,0.967,–,–,–,–,–
Oc1ccc(/C=C/c2cc(O)cc(O)c2)cc1 [resveratrol],0.896,0.898,0.856,0.905,1,1.24,0.916,1.28,–,–,–,–,–
C[C@@H]1CN(CC(=O)Nc2ccc3c(c2)Cc2cccc(-c4cc(=O)cc(N5CCOCC5)o4)c2S3)C[C@H](C)O1,0.976,1.04,0.887,0.896,1.08,0.96,0.878,0.865,–,–,–,–,–
CCN(CC)CCCCNc1ncc2cc(-c3cc(OC)cc(OC)c3)c(NC(=O)NC(C)(C)C)nc2n1,1.15,1.03,0.942,0.926,0.901,1.09,0.957,0.89,–,–,–,–,–
CCn1c(C(=O)N(C2CC2)C2CC2)cc2c3c(ncn3C)c(Nc3cc(C)n(C)n3)nc21,0.923,0.951,1,0.938,0.82,0.801,0.844,0.893,–,–,–,–,–
COc1cccc2c1C(=O)c1c(O)c3c(c(O)c1C2=O)C[C@@](O)(C(=O)CO)C[C@@H]3O[C@H]1C[C@H](N)[C@H](O)[C@H](C)O1 [doxorubicin.HCl],0.974,1.04,0.718,1.07,1.11,0.446,1.24,2.24,–,–,–,–,–
Cc1cn(-c2cc(NC(=O)c3ccc(C)c(Nc4nccc(-c5cccnc5)n4)c3)cc(C(F)(F)F)c2)cn1 [nilotinib],0.834,0.742,0.537,0.816,1.47,1.48,1.53,1.51,–,–,–,–,–
CNC(=O)c1cc(Oc2ccc(NC(=O)Nc3ccc(Cl)c(C(F)(F)F)c3)cc2)ccn1 [sorafenib],0.8,0.973,0.87,0.956,0.915,1,0.887,0.973,–,–,–,–,–
COc1ccc(-c2cc3c(C)nc(N)nc3n([C@H]3CC[C@H](OCCO)CC3)c2=O)cn1,1.06,1.14,0.92,1,0.958,0.868,1.37,1.58,–,–,–,–,–
Nc1ncn([C@H]2C[C@H](O)[C@@H](CO)O2)c(=O)n1 [decitabine],0.733,0.724,0.773,0.665,0.964,0.894,1.13,1.36,–,–,–,–,–
Cn1c(=O)n(-c2ccc(C(C)(C)C#N)cc2)c2c3cc(-c4cnc5ccccc5c4)ccc3ncc21,0.991,0.985,0.8,0.854,0.811,0.838,1.28,1.45,–,–,–,–,–
CN1CCN(c2nc(C3=C(c4c[nH]c5ccccc45)C(=O)NC3=O)c3ccccc3n2)CC1 [Sotrastaurin/AEB071],0.816,0.804,0.847,0.854,0.889,0.979,0.955,0.896,–,–,–,–,–
Nc1nc(=S)c2[nH]cnc2[nH]1 [6-thioguanine],0.927,0.836,0.914,0.819,0.78,0.792,0.828,0.777,–,–,–,–,–
CNCc1ccc(-c2[nH]c3cc(F)cc4c3c2CCNC4=O)cc1,0.834,0.856,0.825,0.831,0.897,0.794,0.847,0.711,–,–,–,–,–
Nc1ccn([C@@H]2O[C@H](CO)[C@@H](O)C2(F)F)c(=O)n1 [gemcitabine.HCl],0.839,0.772,0.465,0.491,0.901,1.16,1.1,1.16,–,–,–,–,–
CCC1=C[C@@H]2CN(C1)Cc1c([nH]c3ccccc13)[C@@](C(=O)OC)(c1cc3c(cc1OC)N(C)[C@H]1[C@@](O)(C(=O)OC)[C@H](OC(C)=O)[C@]4(CC)C=CCN5CC[C@]31[C@@H]54)C2 [vinorelbine],1.02,0.921,0.475,0.385,1.53,1.9,1.97,1.89,–,–,–,–,–
O=C(NOCC1CC1)c1ccc(F)c(F)c1Nc1ccc(I)cc1Cl,1.29,0.978,1.08,0.818,1.3,0.822,0.921,0.944,–,–,–,–,–
CNC(=O)c1ccc(N2C(=S)N(c3ccc(C#N)c(C(F)(F)F)c3)C(=O)C2(C)C)cc1F,0.896,0.933,0.864,1.07,0.871,0.847,0.769,0.98,–,–,–,–,–
Cc1nc(Nc2n[nH]c3c2CN(C(=O)N[C@H](CN(C)C)c2ccccc2)C3(C)C)c2sccc2n1,0.912,0.858,1.09,1.34,1.76,1.69,1.98,1.69,–,–,–,–,–
C[C@]12O[C@H](C[C@]1(O)CO)n1c3ccccc3c3c4c(c5c6ccccc6n2c5c31)CNC4=O [lestaurtinib],–,0.8,–,0.877,–,0.823,–,–,0.691,0.885,0.895,0.855,0.907
COc1cc2ncnc(Nc3ccc(F)c(Cl)c3)c2cc1OCCCN1CCOCC1 [gefitinib],0.645,0.787,0.848,0.768,0.792,0.802,0.781,0.907,–,–,–,–,–
CC1(C)CC(=O)c2c(C(F)(F)F)nn(-c3ccc(C(N)=O)c(N[C@H]4CC[C@H](OC(=O)CN)CC4)c3)c2C1,0.983,0.972,0.763,0.719,1.18,2.16,1.09,1.16,–,–,–,–,–
